Activity calls are given as the source filed them. How the source made its calls: active means hit-call score of the fitted dose curve at least 0.9, where 1 is the maximum; inactive means score below 0.9.

rat Glutamate (Kainate, Non-Selective), conducted at France lab site, Grik1 (gene 29559), sequence (P22756 whole entry, looked up): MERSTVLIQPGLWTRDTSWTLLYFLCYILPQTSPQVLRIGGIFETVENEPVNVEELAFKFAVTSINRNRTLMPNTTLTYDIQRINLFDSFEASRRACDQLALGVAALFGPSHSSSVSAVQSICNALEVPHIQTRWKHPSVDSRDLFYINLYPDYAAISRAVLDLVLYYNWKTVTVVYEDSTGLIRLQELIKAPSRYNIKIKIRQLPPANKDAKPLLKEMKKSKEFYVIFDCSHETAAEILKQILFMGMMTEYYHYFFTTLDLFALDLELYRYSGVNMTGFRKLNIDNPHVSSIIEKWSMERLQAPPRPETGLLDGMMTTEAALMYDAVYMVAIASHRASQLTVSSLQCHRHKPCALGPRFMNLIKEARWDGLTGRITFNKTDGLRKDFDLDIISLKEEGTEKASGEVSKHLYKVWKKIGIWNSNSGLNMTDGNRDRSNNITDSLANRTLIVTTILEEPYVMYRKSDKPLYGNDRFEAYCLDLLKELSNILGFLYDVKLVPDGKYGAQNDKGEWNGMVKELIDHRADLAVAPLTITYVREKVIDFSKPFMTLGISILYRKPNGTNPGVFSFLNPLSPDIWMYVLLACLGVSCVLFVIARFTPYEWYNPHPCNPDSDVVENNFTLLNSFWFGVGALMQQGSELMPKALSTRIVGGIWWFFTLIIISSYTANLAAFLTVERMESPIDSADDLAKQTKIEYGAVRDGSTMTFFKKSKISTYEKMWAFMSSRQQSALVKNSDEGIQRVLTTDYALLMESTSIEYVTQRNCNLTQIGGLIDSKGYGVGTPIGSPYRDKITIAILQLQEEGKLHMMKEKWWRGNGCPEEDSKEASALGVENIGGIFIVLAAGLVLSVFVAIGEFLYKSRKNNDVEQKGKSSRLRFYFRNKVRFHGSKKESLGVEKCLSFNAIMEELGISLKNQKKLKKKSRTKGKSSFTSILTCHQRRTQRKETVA

In the assay the target is rat Glutamate (Kainate, Non-Selective), conducted at France lab site, Grik1 (gene 29559) (UniProt P22756). Nature of the assay: ERF_FR_LGIC_rGRIK1: Eurofins (ERF) Ion Channel [3H] Kainic acid Binding LeadHunter Assay for rat Glutamate (Kainate, Non-Selective), conducted at France lab site. The procedure:
ERF_FR_LGIC_rGRIK1 is a biochemical, single-readout assay that uses extracted gene-proteins in a cell-free assay. Measurements were taken 1 hour after chemical dosing in a 96-well plate. See Glutamate (Kianate, Non-Selective) Rat Ion Channel [3H]- Kainic acid Binding Assay, Cerep.ERF_FR_LGIC_rGRIK1 is an assay component calculated from the ERF_FR_LGIC_rGRIK1 assay. It is designed to measure radioligand binding using a type of binding reporter as detected by scintillation counting with radiometry technology.Data from the assay component ERF_FR_LGIC_rGRIK1 was analyzed at the assay endpoint, ERF_FR_LGIC_rGRIK1, in the positive analysis fitting direction relative to DMSO as the negative control and baseline of activity. Using a type of binding reporter, loss-of-signal activity can be used to understand changes in binding as they relate to gene GRIK1. To generalize the intended target to other relatable targets, this assay endpoint is annotated to the ion channel intended target family, where the subfamily is ligand-gated (glutamate, Ionotropic).
Glutamate kainite receptor containing membranes are prepared from brain cortices from male Wistar rats in Tris-HCl buffer pH 7.4. A 10 mg aliquot is incubated with 5 nM [3H]Kainic acid for 60 minutes at 4C. […] Membranes are filtered and washed, the filters are then counted to determine [3H]Kainic acid specifically bound.
For orientation: AC50 means the concentration at which the activity in the assay is half-maximal. `O=C(/C=C/c1ccc(O)cc1)CC(=O)/C=C/c1ccc(O)cc1`: the AC50 was 2870 nM (active).
